Screening data: PubChem BioAssay, The Scripps Research Institute Molecular Screening Center
CHRM1 PAM: human M1 muscarinic receptor positive allosteric modulators, primary screen, CHO-K1 cells, Fluo-8 calcium fluorescence, 1536-well | Muscarinic acetylcholine receptor M1 (Homo sapiens), P11229 | CHO-K1 hM1, ACh EC20; 0% = ACh EC20, 100% = maximal ACh | activation, % at 3 µM | actives 0.088% (n = 360,000) | AID 588819, 2011; in the data active = activation above about 19%, passing the limit was not always enough
Target sequence (P11229 whole entry, looked up): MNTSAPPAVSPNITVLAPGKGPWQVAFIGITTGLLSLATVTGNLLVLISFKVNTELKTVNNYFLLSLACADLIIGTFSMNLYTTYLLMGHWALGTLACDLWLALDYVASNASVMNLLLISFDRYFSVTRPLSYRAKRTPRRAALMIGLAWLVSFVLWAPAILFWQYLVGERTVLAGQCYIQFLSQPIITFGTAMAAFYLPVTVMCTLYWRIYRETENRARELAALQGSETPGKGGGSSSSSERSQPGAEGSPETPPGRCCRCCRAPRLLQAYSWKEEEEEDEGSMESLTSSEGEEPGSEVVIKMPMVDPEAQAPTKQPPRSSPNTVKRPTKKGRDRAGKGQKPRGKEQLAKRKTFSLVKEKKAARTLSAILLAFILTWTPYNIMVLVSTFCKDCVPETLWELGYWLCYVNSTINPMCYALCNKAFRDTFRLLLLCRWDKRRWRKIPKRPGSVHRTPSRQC
CHO-K1 Ca antag: M1 antagonist counterscreen hit in parental CHO-K1 cells. actives 0.6% (n = 360,000). AID 602250. ATP-induced calcium, Fluo-8 fluorescence. inhibition, % at 3 µM;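 active = inhibition above a per-plate cutoff, the plate's mean sample inhibition plus 3 SD, cut at about 24% in these data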;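 note: 0% = DMSO plus EC80 ATP and 100% = DMSO alone without ATP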
CHO-K1 Ca PAM: nonselective calcium activators in parental CHO-K1 cells, primary screen, counter-screen for M1 PAM project, cell-based, Fluo-8 calcium fluorescence, full deck, 1536-well; ATP EC20; 0% at ATP EC20, 100% at ATP max; activation, % at 3 µM; actives 0.02% (n = 360,000);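 active = activation above the run cutoff, the mean activation of all test compounds plus 3 SD, cut at about 40% in these data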;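 note: peak over basal fluorescence ratio in a 140 s read after ATP addition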
M1 antag: human M1 muscarinic receptor antagonists, primary screen, CHO-K1 cells, Fluo-8 calcium fluorescence, 1536-well | Muscarinic acetylcholine receptor M1 (Homo sapiens), P11229 | CHO-K1 hM1, ACh EC80 antagonist | inhibition, % at 3 µM | actives 1.3% (n = 360,000) | AID 588852, 2011;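 active = percent inhibition above its own plate's cutoff, namely the mean of that plate's compound wells plus 3 SD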;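 note: peak over basal fluorescence ratio during 140 s after agonist addition; 0% = ACh EC80 plus DMSO and 100% = DMSO alone without agonist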
M1 ag: human M1 muscarinic receptor agonists, primary screen, Fluo-8 calcium fluorescence, CHO-K1 cells, HTS; CHO-K1 hM1, agonist mode; 0% DMSO, 100% acetylcholine EC100; actives 0.33% (n = 360,000); Muscarinic acetylcholine receptor M1 (Homo sapiens), P11229; activation, % at 3 µM;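 active = activation above the run's mean compound activation plus 3 SD, cut at about 16% in these data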;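 note: peak over basal fluorescence ratio within a 140 s kinetic read after compound addition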
M1 ag parental: counter-screen for M1 agonists: effect in parental CHO-K1 cells; actives 0.48% (n = 360,000); activation, % at 3 µM; Fluo-8 calcium fluorescence; scaled to maximal ATP response, vehicle zero; in the data active = activation above about 15%;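 note: untransfected CHO-K1 host cells lacking M1 receptor as counterscreen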
The depositor's hits bear a star. This is a sample that favours compounds with a hit; in the whole collection about 2.3% have one here.

SMILES	CHRM1 PAM	CHO-K1 Ca antag	CHO-K1 Ca PAM	M1 antag	M1 ag	M1 ag parental
O=C(NC(=S)Nc1ccc2c(c1)OCCO2)c1cccc(Br)c1	1	-7	33	-4	-6	6
COc1ccccc1Nc1nc2ccc(C)cc2cc1C#N	-2	25*	-6	2	0	0
CCOC(=O)c1cc(CC)sc1NC(=O)c1ccc(N2C(=O)CCC2=O)cc1	7	-24	18	-12	-1	0
O=C(CCCc1nc2ccccc2s1)NNC(=O)CCN1CCN(Cc2ccccc2)CC1	-8	-8	3	13	17*	0
NC(=O)C1CCN(CC(=O)NC(=O)NC2CCCC2)CC1	7	-5	-12	-6	-6	0
O=c1[nH]ncc(N2CCN(Cc3ccccc3)CC2)c1Cl	-12	26*	-18	14	-14	0
CCN(CCO)Cc1csc2ccccc12	9	-4	10	-7	-1	0
COc1ccccc1NC(=O)c1ccccc1C(=O)Nc1ccccc1OC	5	12	-13	1	-2	3
CCn1c(NCc2cccs2)nc2ccccc21	15	-12	1	-26	-3	0
O=[N+]([O-])c1ccccc1/C=N\N1CCN(c2ccccc2)CC1	-12	1	7	0	-7	28*
COc1ccc(CN(C)c2ccc(S(=O)(=O)N3CCN(C)CC3)cc2[N+](=O)[O-])cc1OC	-15	31*	-11	43*	3	16*
C#CCOCCOCCOCCNc1nc(N2CCN(C(=O)CCCCCCCCCCNC(=O)[C@H]([C@@H](C)CC)n3cc(CCCCCN)nn3)CC2)nc(N2CCN(C(=O)CCCCCCCCCCNC(=O)[C@H](CCCCN)n3cc(CCCC(=O)O)nn3)CC2)n1	-8	-10	6	3	18*	6
O=C(CCOc1ccccc1)Nc1ccc(S(=O)(=O)N2CCCC2)cc1	6	-13	19	-22	-3	4
O=C(CN1CCC(Cc2ccccc2)CC1)NC(=O)NCc1ccco1	20*	-17	14	-32	-3	0
Cc1ccc(C(=O)NCC(=O)N(C)CC(=O)Nc2ccccc2Br)s1	6	8	-15	3	0	0
COC(=O)c1ccccc1NC(=O)NCc1ccncc1	7	6	20	-3	-6	16*
ON(CCc1ccccn1)CCc1ccccn1	11	-13	14	-21	-4	2
O=C(NCCCN1CCC(Cc2ccccc2)CC1)C1CCC(=O)N1C1CCCC1 (stereo unspecified)	-10	2	3	13	-12	0
Cc1ccccc1CCN(C(=O)Cn1nnc2ccccc21)C(C(=O)NCC1CCCO1)c1nc2ccccc2n1C (stereo unspecified)	-2	13	-9	3	-2	0
OC(CCN1CCCCC1)c1ccc(-c2ccccc2)cc1 (stereo unspecified)	-9	-18	22	1	-9	5
c1ccc(-c2c[n+]3c(n2-c2ccccc2)SCC3)cc1	0	-6	17	-4	-9	0
CSc1ncnc2c1ncn2CCCN1CCN(Cc2c(C)cc(C)cc2C)CC1	1	-8	5	-8	-11	1
CCCCn1c(=O)nc2n(-c3ccc(C)cc3)c3ccccc3cc-2c1=O	-2	-4	11	3	-4	0
CCNC(=O)NC1c2ccccc2CSc2ccccc21 (stereo unspecified)	-1	-7	12	16	-7	0
COc1ccc(N2CCN(CCCn3ccc(NC(=O)OCc4ccccc4)nc3=O)CC2)cc1	-15	-7	9	7	-11	0
SMILES	CHRM1 PAM	CHO-K1 Ca antag	CHO-K1 Ca PAM	M1 antag	M1 ag	M1 ag parental
CCCOc1ccc(C(=O)NC(=S)NNC(=O)c2c(-c3ccccc3)noc2C)cc1	-23	12	-32	62*	97*	33*
CC(C)(C)N(Cc1ccccc1)C(=O)c1ccc(Cl)cc1[N+](=O)[O-]	-29	16	-13	39*	-10	2
NS(=O)(=O)c1ccc(NC(=O)CSc2nnc(Cc3cccs3)n2-c2ccccc2)cc1	1	-2	7	-2	-4	0
OC(COc1ccc(CNCCc2ccccc2F)cc1)CN1CCCCC1 (stereo unspecified)	-18	2	-11	38*	-7	0
COc1ccc(Nc2nc(N3CCOCC3)nc(N3CCOCC3)n2)cc1Cl	6	-5	-18	-17	-4	0
O=C(C1CC(=O)N(C2CCCC2)C1)N1CCN(c2ccccc2)CC1 (stereo unspecified)	8	60*	8	-8	-3	1
CC1(CCC(=O)N2CCCC(Nc3ccc(F)cc3)C2)CC1 (stereo unspecified)	-10	5	-12	4	-7	-1
Cc1cc(C)cc(OCC(=O)Nc2ccc(N3CCCC3)cc2)c1	-36	-10	0	56*	-12	0
C[C@@]12C(=O)Nc3ccc(Cl)cc3C(=O)N1[C@H]1c3cc(Cl)ccc3OC[C@@H]1[C@@H]2c1ccccc1	-11	1	-23	18	-5	0
O=C(Nc1cccc(S(=O)(=O)N2CCCCC2)c1)c1ccc2c(=O)n3c(nc2c1)CCCCC3	-25	-6	8	43*	1	10
Cc1ccc(NC(=O)CSc2ncnc3ccccc23)cc1S(=O)(=O)N1CCCCCC1	-13	27*	-4	34	-3	12
CC(=O)Oc1cccc(N2C(=O)c3ccc(C(=O)O)cc3C2=O)c1	4	-5	13	4	-1	0
Cc1cc(NC(=O)COC(=O)C2CC(=O)N(c3cccc(Cl)c3)C2)no1 (stereo unspecified)	31*	-7	-3	-3	1	1
CCOCCCn1c(SCC(=O)Nc2ccc(NC(C)=O)cc2)nc2ccccc2c1=O	2	-2	12	-18	-2	0
